# Data published in PubChem BioAssay (EPA / NIEHS).
# Records with an inconclusive call do not appear. Activity calls are given as the source filed them. Rule for the calls, unless noted: active = hit-call score of the fitted dose curve at least 0.9, where 1 is the maximum; inconclusive = response in the unintended direction; inactive = score below 0.9.
# Legend:
# [1] = TOX21_PR_LUC_Followup_Antagonist_viability: Viability Assessment in the Tox21 HEK293 Progesterone Receptor (PR) Antagonism Luciferase Follow-Up Assay (AID 2283940)
# Method in brief: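 Cellular ATP, measured with luciferase-coupled CellTiter-Glo, served as the viability endpoint after HEK293-PR-A-luc cells were exposed to test compounds for 16 h at 37C.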
# [2] = TOX21_PR_LUC_Followup_Agonist_viability: Viability Assessment in the Tox21 HEK293 Progesterone Receptor (PR) Agonism Luciferase Follow-Up Assay (AID 2283941);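 note: loss of signal means cytotoxicity so actives lower viability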
# Method in brief: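 Luminescent ATP quantitation (CellTiter-Glo) serves as the read-out; a drop flags cytotoxic compounds. Cells are HEK293-PR-A-luc grown in 10% charcoal-stripped FBS, plated 3,000/well, and exposed to compound for 16 h.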
# [3] = CCTE_Harrill_HTTr_Viability_DMEM_6hr: (Pilot) CCTE's 6-hour Cell Viability Assessment for the High-Throughput Transcriptomics (HTTr) Platform, in MCF-7 cells cultured in DMEM + 10% fetal bovine serum, Harrill Lab (AID 2283973; active = hit-call score of the fitted dose curve at least 0.9, where 1 is the maximum; inactive = score below 0.9)
# Method in brief: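 MCF-7 cells in DMEM + 10% FBS, eight-point dilution series, 6 h exposure. Membrane integrity by propidium iodide exclusion with high-content imaging; bidirectional fit versus DMSO.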
# [4] = CCTE_Harrill_HTTr_Viability_DMEM_12hr: (Pilot) CCTE's 12-hour Cell Viability Assessment for the High-Throughput Transcriptomics (HTTr) Platform, in MCF-7 cells cultured in DMEM + 10% fetal bovine serum, Harrill Lab (AID 2283974; active = hit-call score of the fitted dose curve at least 0.9, where 1 is the maximum; inactive = score below 0.9)
# Method in brief: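 MCF-7 cells in DMEM + 10% FBS exposed 12 h to an eight-point dilution series; membrane integrity scored by propidium iodide exclusion with high-content imaging, bidirectional fitting versus DMSO.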
# [5] = CCTE_Harrill_HTTr_Viability_DMEM_24hr: (Pilot) CCTE's 24-hour Cell Viability Assessment for the High-Throughput Transcriptomics (HTTr) Platform, in MCF-7 cells cultured in DMEM + 10% fetal bovine serum, Harrill Lab (AID 2283975; active = hit-call score of the fitted dose curve at least 0.9, where 1 is the maximum; inactive = score below 0.9)
# Method in brief: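 MCF-7 cells in DMEM with 10% FBS exposed for 24 hours to an eight-point dilution series. Membrane integrity by propidium iodide exclusion with high content imaging; bidirectional fit against DMSO.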
# [6] = CCTE_Harrill_HTTr_Viability_PRF_DMEM_6hr: (Pilot) CCTE's 6-hour Cell Viability Assessment for the High-Throughput Transcriptomics (HTTr) Platform, in MCF-7 cells cultured phenol red-free DMEM + 10% charcoal-stripped fetal bovine serum, Harrill Lab (AID 2283976; active = hit-call score of the fitted dose curve at least 0.9, where 1 is the maximum; inactive = score below 0.9)
# Method in brief: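 MCF-7 cells in phenol red-free DMEM with 10% charcoal-stripped FBS exposed 6 hours to an eight-point dilution series. Propidium iodide exclusion imaged; curves fitted bidirectionally against DMSO.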
# [7] = CCTE_Harrill_HTTr_Viability_PRF_DMEM_12hr: (Pilot) CCTE's 12-hour Cell Viability Assessment for the High-Throughput Transcriptomics (HTTr) Platform, in MCF-7 cells cultured in phenol red-free DMEM + 10% charcoal-stripped fetal bovine serum, Harrill Lab (AID 2283977; active = hit-call score of the fitted dose curve at least 0.9, where 1 is the maximum; inactive = score below 0.9)
# Method in brief: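 MCF-7 cells in phenol red-free DMEM with 10% charcoal-stripped FBS exposed 12 hours to an eight-point dilution series. Viability assessed by high-content imaging of propidium iodide exclusion; bidirectional fit versus DMSO.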
# [8] = CCTE_Harrill_HTTr_Viability_PRF_DMEM_24hr: (Pilot) CCTE's 24-hour Cell Viability Assessment for the High-Throughput Transcriptomics (HTTr) Platform, in MCF-7 cells cultured in phenol red-free DMEM + 10% charcoal-stripped fetal bovine serum, Harrill Lab (AID 2283980; active = hit-call score of the fitted dose curve at least 0.9, where 1 is the maximum; inactive = score below 0.9)
# Method in brief: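 MCF-7 cells in phenol red-free DMEM with 10% charcoal-stripped FBS, eight-point dilution series, 24 h exposure. Membrane integrity by propidium iodide exclusion with high content imaging; bidirectional fit vs DMSO.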
# THRA (gene 7067) [9] = target: THRA (gene 7067) (UniProt P10827); test: TOX21_TRA_COA_Agonist_Followup_ratio: Tox21 Thyroid Hormone Receptor alpha Agonism through Coactivator Recruitment Follow-Up Assay, Ratio (AID 2283948; active = hit-call score of the fitted dose curve at least 0.9, where 1 is the maximum; inactive = score below 0.9)
# Method in brief: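 GST-TRa LBD 2.5 nM + 0.10% BSA + cpd; add fluorescein-SRC-2 200 nM, Tb-anti-GST 2 nM. TR-FRET ex 340, em 520/495 ratio. Norm: DMSO 0%, T3 100%; gain-of-signal fit.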
# THRB (gene 7068) [10] = target: THRB (gene 7068) (UniProt P10828); test: TOX21_TRB_BLA_Agonist_Followup_ratio: Tox21 Thyroid Hormone Receptor beta Agonism Beta-lactamase (BLA) Follow-Up Assay, Ratio (AID 2283954)
# Method in brief: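 Human TRβ LBD–GAL4 DBD fusion in GeneBLAzer UAS-bla HEK293T cells; 11 concentrations in triplicate, 18 h at 37°C/5% CO2, T3 as agonist control. CCF4-AM substrate 2 h at room temperature; 460:530 nm ratio fitted for gain of signal versus DMSO.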
# THRB (gene 7068) [11] = target: THRB (gene 7068) (UniProt P10828); test: TOX21_TRB_COA_Agonist_Followup_ratio: Tox21 Thyroid Hormone Receptor beta Agonism through Coactivator Recruitment Follow-Up Assay, Ratio (AID 2283963; active = hit-call score of the fitted dose curve at least 0.9, where 1 is the maximum; inactive = score below 0.9)
# Method in brief: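 Cell-free TR-FRET coactivator recruitment: GST-tagged TRβ LBD (5.0 nM) with 0.10% BSA incubated with compound, then fluorescein-SRC-2 peptide (200 nM) and Tb-anti-GST antibody (2 nM) added. 520:495 nm ratio normalized to DMSO (0%) and T3 (100%).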
# [12] = target: Retinoic acid receptor RXR-alpha (Homo sapiens) (UniProt P19793); test: TOX21_TR_RXR_BLA_Agonist_Followup_ratio: Tox21 Thyroid Hormone Receptor beta Retinoid X Receptor alpha (RXRa) Agonism Beta-lactamase (BLA) Follow-Up Assay, Ratio (AID 2283968)
# Method in brief: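 This follow-up tests whether responses seen in the TR GH3 luciferase agonist screen are specific, using a GAL4-driven beta-lactamase reporter for RXRa in HEK293T cells. Compound exposure lasts 16 h; signal is the cleaved/uncleaved substrate ratio.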
# [13] = TOX21_TR_RXR_BLA_Agonist_Followup_viability: Viability Assessment in the Tox21 Thyroid Hormone Receptor beta Retinoid X Receptor alpha (RXRa) Agonism Beta-lactamase (BLA) Follow-Up Assay (AID 2283970)
# Method in brief: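 In qHTS format, RXRa-bla HEK293T cells (2,500/well) received compound for 16h. ATP content was then measured with CellTiter-Glo, and responses were fitted bidirectionally relative to DMSO controls.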
# [14] = target: Thyroid hormone receptor alpha (Rattus norvegicus) + Thyroid hormone receptor beta (Rattus norvegicus) (UniProt P18113+P63059); test: TOX21_TR_LUC_GH3_Antagonist_Followup: Tox21 GH3 Thyroid Hormone Receptor Antagonism Luciferase Follow-Up Assay (AID 2283942)
# Method in brief: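 Antagonist mode: GH3 cells seeded 1,500/well, compounds at 15 concentrations (92 uM to 5nM final) plus T3 at 1.0 nM final, 24 h at 37C. Luciferase read with ONE-Glo after 30 min at room temperature.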
# [15] = TOX21_TRB_BLA_Antagonist_Followup_viability: Viability Assessment in the Tox21 Thyroid Hormone Receptor beta Antagonism Beta-lactamase (BLA) Follow-Up Assay (AID 2283961)
# Method in brief: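 Viability read as CellTiter-Glo ATP luminescence (loss of signal = cytotoxicity) in the same plates as the TRβ-bla readout. TRβ-LBD/GAL4 UAS-bla HEK293T cells were exposed to compounds, 11 concentrations in triplicate, for 18 h at 37C/5% CO2.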
# THRB (gene 7068) [16] = target: THRB (gene 7068) (UniProt P10828); test: TOX21_TRB_COA_Antagonist_Followup_ratio: Tox21 Thyroid Hormone Receptor beta Antagonism through Coactivator Recruitment Follow-Up Assay, Ratio (AID 2283967)
# Method in brief: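 Cell-free TR-FRET: GST-TRb LBD (5.0 nM) with fluorescein-SRC-2 peptide (200 nM) and Tb anti-GST antibody (2 nM), 0.10% BSA. 520:495 nm emission ratio normalized to DMSO (0%) and T3 (100%).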
# THRB (gene 7068) [17] = target: THRB (gene 7068) (UniProt P10828); test: TOX21_TRB_BLA_Antagonist_Followup_ratio: Tox21 Thyroid Hormone Receptor beta Antagonism Beta-lactamase (BLA) Follow-Up Assay, Ratio (AID 2283958)
# Method in brief: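 In this antagonist-mode follow-up, a stably integrated GAL4-TRβ LBD fusion drives a UAS-beta-lactamase reporter in HEK293T cells. Loss of ratio signal relative to DMSO after 18 h treatment indicates activity; parallel CellTiter-Glo flags cytotoxicity.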
# [18] = target: Retinoic acid receptor RXR-alpha (Homo sapiens) (UniProt P19793); test: TOX21_TR_RXR_BLA_Antagonist_Followup_ratio: Tox21 Thyroid Hormone Receptor beta Retinoid X Receptor alpha (RXRa) Antagonism Beta-lactamase (BLA) Follow-Up Assay, Ratio (AID 2283972)
# Method in brief: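 Beta-lactamase reporter readout as cleaved/uncleaved substrate ratio (460:530 nm) after 2 h substrate loading at room temperature. GAL4-RXRa bla HEK293T cells were exposed 16 h at 37C to 11-point compound series; loss of signal scored against DMSO baseline.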
# THRA (gene 7067) [19] = target: THRA (gene 7067) (UniProt P10827); test: TOX21_TRA_COA_Antagonist_Followup_ratio: Tox21 Thyroid Hormone Receptor alpha Antagonism through Coactivator Recruitment Follow-Up Assay, Ratio (AID 2283953)
# Method in brief: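 This follow-up to the GH3 luciferase screen checks specificity in a cell-free format. It measures SRC-2 coactivator peptide binding to TRα LBD by TR-FRET and scores loss of ratio signal relative to DMSO.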
# [20] = TOX21_TR_RXR_BLA_Antagonist_Followup_viability: Viability Assessment in the Tox21 Thyroid Hormone Receptor beta Retinoid X Receptor alpha (RXRa) Antagonism Beta-lactamase (BLA) Follow-Up Assay (AID 2283979)
# Method in brief: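 RXRa-bla HEK293T cells (2,500/well, phenol red-free DMEM, 2% charcoal-stripped FBS) were attached 5 h, then exposed to compounds at 11 concentrations in triplicate for 16 h at 37C. Viability measured by CellTiter-Glo ATP luminescence, bidirectional fitting versus DMSO.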
# Retinoic acid receptor RXR-alpha (Homo sapiens), sequence (P19793 whole entry, looked up, the tested form may be a part): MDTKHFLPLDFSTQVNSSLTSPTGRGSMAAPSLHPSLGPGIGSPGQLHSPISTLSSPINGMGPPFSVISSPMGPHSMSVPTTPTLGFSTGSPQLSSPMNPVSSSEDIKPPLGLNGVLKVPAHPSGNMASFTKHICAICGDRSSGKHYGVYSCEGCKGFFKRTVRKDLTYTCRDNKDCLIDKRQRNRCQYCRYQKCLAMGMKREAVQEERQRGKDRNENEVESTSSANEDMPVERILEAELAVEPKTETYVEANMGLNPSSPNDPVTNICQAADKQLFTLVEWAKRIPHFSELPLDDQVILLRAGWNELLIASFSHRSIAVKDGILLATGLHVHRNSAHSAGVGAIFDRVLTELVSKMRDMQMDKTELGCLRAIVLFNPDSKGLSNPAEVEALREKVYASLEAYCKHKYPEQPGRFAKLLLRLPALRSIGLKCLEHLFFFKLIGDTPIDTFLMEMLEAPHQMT
# THRA (gene 7067), sequence (P10827 whole entry, looked up, the tested form may be a part): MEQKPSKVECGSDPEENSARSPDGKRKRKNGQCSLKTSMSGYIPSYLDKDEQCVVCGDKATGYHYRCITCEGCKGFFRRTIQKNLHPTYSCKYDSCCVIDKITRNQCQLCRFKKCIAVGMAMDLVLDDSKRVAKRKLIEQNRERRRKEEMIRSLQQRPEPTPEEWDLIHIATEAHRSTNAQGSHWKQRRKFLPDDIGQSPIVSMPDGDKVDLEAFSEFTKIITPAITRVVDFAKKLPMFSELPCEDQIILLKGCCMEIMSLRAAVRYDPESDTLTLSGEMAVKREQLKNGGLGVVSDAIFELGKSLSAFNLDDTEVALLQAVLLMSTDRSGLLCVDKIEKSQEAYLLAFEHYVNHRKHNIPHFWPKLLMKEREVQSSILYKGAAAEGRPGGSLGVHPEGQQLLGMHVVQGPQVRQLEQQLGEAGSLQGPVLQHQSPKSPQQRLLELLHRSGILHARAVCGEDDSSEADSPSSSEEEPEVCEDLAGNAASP
# THRB (gene 7068), sequence (P10828 whole entry, looked up, the tested form may be a part): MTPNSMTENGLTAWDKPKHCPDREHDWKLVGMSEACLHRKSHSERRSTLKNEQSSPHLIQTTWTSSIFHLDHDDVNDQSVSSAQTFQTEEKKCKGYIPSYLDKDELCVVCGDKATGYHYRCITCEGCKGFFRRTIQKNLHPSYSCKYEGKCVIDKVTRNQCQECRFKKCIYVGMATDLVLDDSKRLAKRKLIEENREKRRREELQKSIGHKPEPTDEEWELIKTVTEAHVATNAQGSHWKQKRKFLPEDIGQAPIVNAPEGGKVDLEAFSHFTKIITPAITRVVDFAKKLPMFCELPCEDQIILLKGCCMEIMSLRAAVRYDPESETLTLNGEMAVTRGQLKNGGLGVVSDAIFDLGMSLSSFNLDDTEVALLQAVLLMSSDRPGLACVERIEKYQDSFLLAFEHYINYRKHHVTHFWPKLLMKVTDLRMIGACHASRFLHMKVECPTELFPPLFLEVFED
structure (smiles),measurement,setting,value
NC(=O)N(O)[C@@H]1COc2cc(OCc3ccccc3)ccc21,outcome,[1],inactive
same,outcome,[2],inactive
CC(C)C(=O)Nc1ccc([N+](=O)[O-])c(C(F)(F)F)c1,outcome,[1],inactive
same,outcome,[2],inactive
same,outcome,[3],inactive
same,outcome,[4],inactive
same,outcome,[5],inactive
same,outcome,[6],inactive
same,outcome,[7],inactive
same,outcome,[8],inactive
Cn1c(=O)c2[nH]cnc2n(C)c1=O,outcome,THRA (gene 7067) [9],inactive
same,outcome,THRB (gene 7068) [10],inactive
same,outcome,THRB (gene 7068) [11],inactive
same,outcome,[12],inactive
same,outcome,[13],inactive
O=c1[nH]cnc2c1ncn2[C@H]1CC[C@@H](CO)O1,outcome,THRA (gene 7067) [9],inactive
same,AC50,THRB (gene 7068) [10],9.78 µM (active)
same,outcome,THRB (gene 7068) [11],inactive
same,outcome,[12],inactive
same,outcome,[13],inactive
Nc1ccn([C@@H]2O[C@H](CO)[C@@H](O)[C@@H]2O)c(=O)n1,outcome,[14],inactive
same,outcome,[15],inactive
same,outcome,THRB (gene 7068) [16],inactive
COc1cc2c(c(OC)c1OC)-c1ccc(OC)c(=O)cc1[C@@H](NC(C)=O)CC2,outcome,[14],inactive
same,AC50,THRB (gene 7068) [17],0.0894 µM (active)
same,outcome,[15],inactive
same,outcome,THRB (gene 7068) [16],inactive
same,outcome,[18],inactive
Cc1nccn1-c1ccc(Sc2cccc(C3(C(N)=O)CCOCC3)c2)cc1,AC50,[14],32.9 µM (active)
same,outcome,THRA (gene 7067) [19],inactive
same,AC50,THRB (gene 7068) [17],21.5 µM (active)
same,outcome,[15],inactive
same,outcome,THRB (gene 7068) [16],inactive
same,outcome,[18],inactive
same,outcome,[20],inactive
